Data as given in the supplement of paper PMC10849652.
Targets with a hit are over-represented here; the source holds about 7,900 in all. About 0.6% of all pairs of compound and target were hits.

How the values were obtained:
Assay in all cases: log2 fold change, soluble protein after heating vs DMSO (PISA); higher = thermal stabilisation; K562 cells, 10 uM, 30 min; active = over 0.2 and 3.5 SD of the protein, either way, in both replicates (recomputed)
[1] = compound: NC(=O)Nc1cc(-c2cccc(F)c2)sc1C(=O)N[C@H]1CCCNC1
Summary of the method: (§1)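 K562 cells at 2×10^6 cells/mL were exposed to 10 μM compound for 30 min, then aliquots were heated for 3 min across 48°C-58°C, pooled, and extracted in PBS containing 0.5% NP-40 at 4°C. The supernatant after 21,000xg for 90 min was taken as soluble protein and measured by TMTpro 16plex LC-MS/MS with channel sums equalised. Thermal stability is reported relative to control samples, with values from duplicates. Fold changes are given on a log2 scale.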

[2] = compound: NC(=O)c1cnc(N[C@@H]2CCCC[C@@H]2N)nc1Nc1cccc(-n2nccn2)c1
Summary of the method: as §1

[3] = compound: NC1(c2ccc(-c3nc4ccn5c(=O)[nH]nc5c4cc3-c3ccccc3)cc2)CCC1
Summary of the method: as §1

[4] = compound: NCC(=O)Nc1ccc(-n2nc(C(F)(F)F)cc2-c2ccc3c(ccc4ccccc43)c2)cc1
Summary of the method: as §1

entinostat = compound: Nc1ccccc1NC(=O)c1ccc(CNC(=O)OCc2cccnc2)cc1 [entinostat]
Summary of the method: as §1

vorinostat = compound: O=C(CCCCCCC(=O)Nc1ccccc1)NO [vorinostat]
Summary of the method: as §1

citarinostat = compound: O=C(CCCCCCNC(=O)c1cnc(N(c2ccccc2)c2ccccc2Cl)nc1)NO [citarinostat]
Summary of the method: as §1

silmitasertib = compound: O=C(O)c1ccc2c(c1)nc(Nc1cccc(Cl)c1)c1ccncc12 [silmitasertib]
Summary of the method: as §1

[5] = compound: O=C1NC(=O)C(c2cnc3ccccn23)=C1c1cn2c3c(cc(F)cc13)CN(C(=O)N1CCCCC1)CC2
Summary of the method: as §1

[6] = compound: c1cc(OCCN2CCCCC2)cc(-c2n[nH]c3ccc(-c4nnc[nH]4)cc23)c1
Summary of the method: as §1

entospletinib = compound: c1cn2cc(-c3ccc4cn[nH]c4c3)nc(Nc3ccc(N4CCOCC4)cc3)c2n1 [entospletinib]
Summary of the method: as §1

Measured: log2 fold change

SLC9A6 isoform 2 (UniProt Q92581)
inactive: [1] -0.021 | [2] 0.016 | [3] -0.091 | [4] -0.02 | entinostat -0.017 | vorinostat -0.078 | citarinostat 0.025 | silmitasertib 0.027 | [5] -0.021 | [6] -0.073 | entospletinib -0.004

TM9SF2 (UniProt Q99805)
inactive: [1] 0.026 | [2] 0.006 | [3] -0.138 | [4] -0.022 | entinostat -0.006 | vorinostat 0.006 | citarinostat -0.003 | silmitasertib 0.002 | [5] -0.057 | [6] -0.062 | entospletinib 0.023

SLC25A38 (UniProt Q96DW6)
inactive: [1] 0.035 | [2] -0.068 | [3] -0.21 | [4] 0.06 | entinostat -0.049 | vorinostat -0.096 | citarinostat 0.02 | silmitasertib 0.069 | [5] -0.022 | [6] -0.028 | entospletinib -0.02

SLC29A3 (UniProt Q9BZD2)
inactive: [1] -0.098 | [2] -0.124 | [3] -0.304 | [4] 0.04 | entinostat -0.022 | citarinostat -0.123 | silmitasertib 0.047 | [5] 0.142 | [6] -0.033 | entospletinib 0.023

SYF2 (UniProt O95926)
inactive: [1] 0.099 | [2] 0.089 | [3] -0.032 | [4] 0.101 | entinostat -0.022 | vorinostat -0.11 | citarinostat -0.069 | silmitasertib 0.016 | [5] 0.14 | [6] -0.153 | entospletinib 0.143

SRPRA (UniProt P08240)
inactive: [1] -0.03 | [2] 0.017 | [3] -0.049 | [4] -0.045 | entinostat 0.02 | vorinostat 0.033 | citarinostat 0 | silmitasertib 0.021 | [5] 0.008 | [6] 0.015 | entospletinib -0.052

SNRPB2 (UniProt P08579)
inactive: [1] 0.047 | [2] -0.012 | [3] 0.03 | [4] 0.038 | entinostat -0.016 | vorinostat -0.027 | citarinostat 0.023 | silmitasertib 0.051 | [5] 0.046 | [6] -0.034 | entospletinib -0.026

STK11IP (UniProt Q8N1F8)
Chain of UniProt Q8N1F8 (Q8N1F8 whole entry, looked up): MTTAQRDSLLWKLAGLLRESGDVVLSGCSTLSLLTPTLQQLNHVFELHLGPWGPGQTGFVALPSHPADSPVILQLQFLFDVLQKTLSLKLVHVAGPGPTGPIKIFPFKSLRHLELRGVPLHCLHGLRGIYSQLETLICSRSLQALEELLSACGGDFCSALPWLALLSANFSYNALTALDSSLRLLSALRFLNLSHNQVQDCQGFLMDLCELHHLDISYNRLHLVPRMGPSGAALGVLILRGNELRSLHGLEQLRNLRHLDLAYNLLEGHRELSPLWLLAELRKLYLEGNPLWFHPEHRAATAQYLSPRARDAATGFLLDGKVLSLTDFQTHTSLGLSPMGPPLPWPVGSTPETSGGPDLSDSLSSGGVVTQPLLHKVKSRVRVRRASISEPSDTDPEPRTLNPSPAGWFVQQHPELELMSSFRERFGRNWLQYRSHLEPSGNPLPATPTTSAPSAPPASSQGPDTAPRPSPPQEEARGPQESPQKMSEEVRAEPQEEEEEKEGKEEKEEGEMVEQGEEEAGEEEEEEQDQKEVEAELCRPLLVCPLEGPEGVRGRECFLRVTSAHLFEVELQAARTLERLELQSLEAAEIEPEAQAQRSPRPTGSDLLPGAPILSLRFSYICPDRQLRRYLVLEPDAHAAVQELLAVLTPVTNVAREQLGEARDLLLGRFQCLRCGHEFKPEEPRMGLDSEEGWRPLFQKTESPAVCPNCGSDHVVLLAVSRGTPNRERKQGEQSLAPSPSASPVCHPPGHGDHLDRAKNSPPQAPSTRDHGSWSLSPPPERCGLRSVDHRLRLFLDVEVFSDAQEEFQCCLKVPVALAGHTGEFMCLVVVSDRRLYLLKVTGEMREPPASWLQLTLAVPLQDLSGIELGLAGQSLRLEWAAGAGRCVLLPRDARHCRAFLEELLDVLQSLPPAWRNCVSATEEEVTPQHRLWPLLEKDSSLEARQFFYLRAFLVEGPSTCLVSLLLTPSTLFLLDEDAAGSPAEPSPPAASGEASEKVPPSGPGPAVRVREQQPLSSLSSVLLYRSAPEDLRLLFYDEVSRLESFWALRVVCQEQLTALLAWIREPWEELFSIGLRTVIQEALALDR
inactive: [1] 0.098 | [2] -0.412 | [3] -0.285 | [4] 0.086 | entinostat 0.046 | vorinostat -0.184 | citarinostat -0.032 | silmitasertib 0.217 | [5] 0.095 | [6] 0.016 | entospletinib 0.036

TBC1D24 (UniProt Q9ULP9)
inactive: [1] 0.047 | [2] -0.038 | [3] -0.091 | [4] -0.002 | entinostat 0.029 | vorinostat 0.291 | citarinostat 0.016 | silmitasertib -0.135 | [5] -0.082 | [6] -0.096 | entospletinib 0.004

SLC35A1 (UniProt P78382)
inactive: [1] -0.05 | [2] -0.015 | [3] -0.069 | [4] 0.1 | entinostat -0.065 | citarinostat 0.047 | silmitasertib 0.021 | [5] 0.028 | [6] -0.106 | entospletinib -0.142

SLC35F6 (UniProt Q8N357)
inactive: [1] -0.068 | [2] 0.045 | [3] -0.161 | [4] 0.005 | entinostat -0.185 | citarinostat -0.026 | silmitasertib 0.023 | [5] 0.074 | [6] 0.025 | entospletinib -0.011

SUCLA2 (UniProt Q9P2R7)
Chain of UniProt Q9P2R7 (Q9P2R7 whole entry, looked up): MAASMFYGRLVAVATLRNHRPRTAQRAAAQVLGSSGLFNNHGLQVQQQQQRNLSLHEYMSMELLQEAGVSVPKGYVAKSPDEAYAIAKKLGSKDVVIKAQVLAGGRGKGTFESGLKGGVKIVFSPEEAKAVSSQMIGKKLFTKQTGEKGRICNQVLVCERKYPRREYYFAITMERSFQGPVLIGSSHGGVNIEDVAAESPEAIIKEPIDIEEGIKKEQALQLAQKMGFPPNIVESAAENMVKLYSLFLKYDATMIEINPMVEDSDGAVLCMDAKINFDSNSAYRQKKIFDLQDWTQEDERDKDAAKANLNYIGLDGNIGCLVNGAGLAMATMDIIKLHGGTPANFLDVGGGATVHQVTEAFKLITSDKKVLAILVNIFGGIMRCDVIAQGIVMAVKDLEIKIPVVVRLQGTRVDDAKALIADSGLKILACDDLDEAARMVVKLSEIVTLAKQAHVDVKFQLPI
inactive: [1] -0.021 | [2] -0.058 | [3] -0.128 | [4] -0.077 | entinostat 0.014 | vorinostat 0.107 | citarinostat 0.068 | silmitasertib -0.039 | [5] -0.028 | [6] -0.046 | entospletinib -0.048

SNX1 (UniProt Q13596)
Chain of UniProt Q13596 (Q13596 whole entry, looked up): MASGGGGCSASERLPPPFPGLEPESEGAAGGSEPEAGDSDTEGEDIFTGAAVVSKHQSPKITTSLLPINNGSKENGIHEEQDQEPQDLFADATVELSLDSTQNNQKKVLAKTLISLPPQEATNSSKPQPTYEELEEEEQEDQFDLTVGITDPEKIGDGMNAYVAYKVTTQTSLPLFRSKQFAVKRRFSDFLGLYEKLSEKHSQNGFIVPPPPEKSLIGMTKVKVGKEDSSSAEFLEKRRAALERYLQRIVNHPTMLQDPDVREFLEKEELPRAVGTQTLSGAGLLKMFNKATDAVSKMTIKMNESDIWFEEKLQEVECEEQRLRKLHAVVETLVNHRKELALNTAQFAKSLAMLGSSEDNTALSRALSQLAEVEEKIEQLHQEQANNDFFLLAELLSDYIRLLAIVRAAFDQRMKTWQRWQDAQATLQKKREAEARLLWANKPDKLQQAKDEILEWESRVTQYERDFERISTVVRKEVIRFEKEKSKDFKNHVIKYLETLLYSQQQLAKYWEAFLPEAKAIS
inactive: [1] -0.01 | [4] 0.011 | entinostat 0.121 | vorinostat 0.147 | citarinostat 0.054 | silmitasertib -0.062 | [5] -0.04 | [6] -0.094 | entospletinib -0.002
active: [2] -0.375 | [3] -0.336

TERF2IP (UniProt Q9NYB0)
inactive: [1] 0.009 | [2] -0.132 | [3] 0.007 | [4] -0.018 | entinostat 0.061 | vorinostat 0.041 | citarinostat 0.068 | silmitasertib 0.121 | [5] -0.051 | [6] -0.073 | entospletinib -0.026

TM9SF4 (UniProt Q92544)
Chain of UniProt Q92544 (Q92544 whole entry, looked up): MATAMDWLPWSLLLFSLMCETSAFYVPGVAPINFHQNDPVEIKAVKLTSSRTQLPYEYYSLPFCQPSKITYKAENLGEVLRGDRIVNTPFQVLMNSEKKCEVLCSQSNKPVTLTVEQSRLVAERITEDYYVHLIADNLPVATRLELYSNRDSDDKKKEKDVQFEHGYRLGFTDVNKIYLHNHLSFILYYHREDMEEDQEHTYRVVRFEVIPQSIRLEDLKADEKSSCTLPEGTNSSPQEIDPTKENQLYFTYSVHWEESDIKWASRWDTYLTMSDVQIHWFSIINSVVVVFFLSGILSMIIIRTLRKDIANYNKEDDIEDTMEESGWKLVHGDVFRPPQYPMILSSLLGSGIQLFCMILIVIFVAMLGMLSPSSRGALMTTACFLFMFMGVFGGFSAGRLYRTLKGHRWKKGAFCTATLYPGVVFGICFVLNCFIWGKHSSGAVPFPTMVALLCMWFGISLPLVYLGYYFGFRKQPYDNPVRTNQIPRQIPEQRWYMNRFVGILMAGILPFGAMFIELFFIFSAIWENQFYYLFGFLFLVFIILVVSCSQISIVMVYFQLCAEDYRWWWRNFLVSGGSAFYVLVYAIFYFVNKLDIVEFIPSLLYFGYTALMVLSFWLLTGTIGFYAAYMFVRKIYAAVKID
inactive: [1] 0.024 | [2] 0.064 | [3] -0.061 | [4] 0.032 | entinostat -0.01 | vorinostat 0.146 | citarinostat 0.044 | silmitasertib 0.03 | [5] -0.011 | [6] -0.057 | entospletinib 0.022

SLC39A11 (UniProt Q8N1S5)
Chain of UniProt Q8N1S5 (Q8N1S5 whole entry, looked up): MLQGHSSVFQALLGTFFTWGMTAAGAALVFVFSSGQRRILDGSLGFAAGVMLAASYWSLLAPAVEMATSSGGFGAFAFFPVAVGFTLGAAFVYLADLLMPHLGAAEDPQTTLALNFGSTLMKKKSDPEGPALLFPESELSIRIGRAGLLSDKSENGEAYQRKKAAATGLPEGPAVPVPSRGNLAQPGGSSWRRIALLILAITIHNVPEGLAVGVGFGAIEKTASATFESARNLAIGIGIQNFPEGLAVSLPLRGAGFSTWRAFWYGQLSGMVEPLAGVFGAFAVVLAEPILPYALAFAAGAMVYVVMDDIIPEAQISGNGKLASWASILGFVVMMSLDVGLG
active: entospletinib -0.458
inactive: [1] 0 | [2] -0.027 | [3] -0.085 | [4] 0.024 | entinostat -0.016 | vorinostat -0.063 | citarinostat -0.059 | silmitasertib 0.078 | [6] -0.122

SLC38A7 (UniProt Q9NVC3)
inactive: [1] -0.017 | [2] 0.002 | [3] -0.299 | [4] 0.197 | entinostat -0.066 | vorinostat 0.11 | citarinostat 0.085 | silmitasertib 0.022 | [5] -0.107 | [6] -0.004 | entospletinib 0.004

SNRPD3 (UniProt P62318)
inactive: [1] 0.034 | [2] -0.01 | [3] 0.025 | [4] 0.013 | entinostat -0.059 | vorinostat -0.067 | citarinostat -0.019 | silmitasertib 0.092 | [6] -0.055 | entospletinib 0.01
active: [5] 0.271

TARBP1 (UniProt Q13395)
inactive: [1] -0.033 | [2] 0.048 | [3] -0.027 | [4] 0.014 | entinostat -0.044 | vorinostat 0.003 | citarinostat 0.079 | silmitasertib 0.034 | [5] 0.053 | [6] 0 | entospletinib 0.043

SOAT1 (UniProt P35610)
Chain of UniProt P35610 (P35610 whole entry, looked up): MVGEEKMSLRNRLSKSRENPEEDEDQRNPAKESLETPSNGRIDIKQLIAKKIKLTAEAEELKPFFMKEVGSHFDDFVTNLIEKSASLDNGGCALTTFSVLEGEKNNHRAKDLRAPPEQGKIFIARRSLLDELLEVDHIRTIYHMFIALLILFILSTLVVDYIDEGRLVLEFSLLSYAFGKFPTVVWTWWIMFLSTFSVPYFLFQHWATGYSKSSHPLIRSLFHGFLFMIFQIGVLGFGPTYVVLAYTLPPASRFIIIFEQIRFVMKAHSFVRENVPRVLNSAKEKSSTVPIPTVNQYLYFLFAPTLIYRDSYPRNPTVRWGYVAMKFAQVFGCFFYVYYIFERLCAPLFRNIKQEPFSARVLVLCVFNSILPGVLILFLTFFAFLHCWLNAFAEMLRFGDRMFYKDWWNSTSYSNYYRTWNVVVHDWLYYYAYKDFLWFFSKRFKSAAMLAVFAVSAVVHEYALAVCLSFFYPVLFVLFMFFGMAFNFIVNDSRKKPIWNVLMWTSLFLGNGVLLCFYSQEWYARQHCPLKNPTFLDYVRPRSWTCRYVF
inactive: [1] -0.073 | [2] -0.049 | [3] -0.171 | [4] -0.045 | entinostat 0.029 | vorinostat -0.063 | citarinostat 0.112 | silmitasertib 0.084 | [5] -0.098 | [6] -0.185 | entospletinib 0.079

SMG1 (UniProt Q96Q15)
inactive: [1] -0.073 | [2] -0.111 | [3] -0.101 | [4] -0.073 | entinostat -0.097 | vorinostat -0.012 | citarinostat 0.024 | silmitasertib 0.142 | [5] 0.013 | [6] -0.187 | entospletinib -0.004

SLC7A6 (UniProt Q92536)
Chain of UniProt Q92536 (Q92536 whole entry, looked up): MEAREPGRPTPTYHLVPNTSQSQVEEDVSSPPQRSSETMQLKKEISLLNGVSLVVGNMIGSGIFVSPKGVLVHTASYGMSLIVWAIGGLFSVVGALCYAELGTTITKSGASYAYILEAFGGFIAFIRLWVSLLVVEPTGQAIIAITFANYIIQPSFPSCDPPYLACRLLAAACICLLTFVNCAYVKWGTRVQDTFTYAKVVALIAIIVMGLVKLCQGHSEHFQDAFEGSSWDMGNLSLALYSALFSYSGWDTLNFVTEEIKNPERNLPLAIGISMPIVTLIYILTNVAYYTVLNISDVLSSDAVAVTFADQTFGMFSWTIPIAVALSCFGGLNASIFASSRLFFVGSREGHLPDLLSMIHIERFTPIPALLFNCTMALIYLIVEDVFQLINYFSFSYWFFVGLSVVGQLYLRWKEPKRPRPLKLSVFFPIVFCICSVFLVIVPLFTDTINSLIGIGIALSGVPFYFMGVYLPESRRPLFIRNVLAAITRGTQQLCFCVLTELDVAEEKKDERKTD
inactive: [1] -0.07 | [2] 0.089 | [3] 0.06 | [4] -0.017 | entinostat -0.029 | vorinostat -0.003 | citarinostat 0.026 | silmitasertib 0.007 | [5] -0.135 | [6] -0.049 | entospletinib 0.031

SLC35B4 (UniProt Q969S0)
inactive: [1] -0.006 | [2] -0.052 | [3] -0.094 | [4] -0.072 | entinostat -0.002 | citarinostat -0.009 | silmitasertib -0.034 | [5] -0.069 | [6] -0.06 | entospletinib 0.033

SNX15 (UniProt Q9NRS6)
Chain of UniProt Q9NRS6 (Q9NRS6 whole entry, looked up): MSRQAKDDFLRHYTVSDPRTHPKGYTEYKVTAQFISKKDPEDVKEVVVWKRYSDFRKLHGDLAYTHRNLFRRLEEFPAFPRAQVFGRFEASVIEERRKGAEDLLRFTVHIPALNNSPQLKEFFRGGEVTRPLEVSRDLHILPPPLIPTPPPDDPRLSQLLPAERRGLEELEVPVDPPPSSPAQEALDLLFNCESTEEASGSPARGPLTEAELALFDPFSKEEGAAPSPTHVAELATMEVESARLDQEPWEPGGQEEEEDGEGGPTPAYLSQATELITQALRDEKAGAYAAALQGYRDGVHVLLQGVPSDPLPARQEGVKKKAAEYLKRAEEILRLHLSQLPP
active: vorinostat 0.436
inactive: [1] 0.106 | [2] -0.135 | [3] -0.048 | [4] -0.133 | entinostat 0.061 | citarinostat 0.113 | silmitasertib 0.276 | [6] -0.073 | entospletinib 0.124

STARD3 (UniProt Q14849)
Chain of UniProt Q14849 (Q14849 whole entry, looked up): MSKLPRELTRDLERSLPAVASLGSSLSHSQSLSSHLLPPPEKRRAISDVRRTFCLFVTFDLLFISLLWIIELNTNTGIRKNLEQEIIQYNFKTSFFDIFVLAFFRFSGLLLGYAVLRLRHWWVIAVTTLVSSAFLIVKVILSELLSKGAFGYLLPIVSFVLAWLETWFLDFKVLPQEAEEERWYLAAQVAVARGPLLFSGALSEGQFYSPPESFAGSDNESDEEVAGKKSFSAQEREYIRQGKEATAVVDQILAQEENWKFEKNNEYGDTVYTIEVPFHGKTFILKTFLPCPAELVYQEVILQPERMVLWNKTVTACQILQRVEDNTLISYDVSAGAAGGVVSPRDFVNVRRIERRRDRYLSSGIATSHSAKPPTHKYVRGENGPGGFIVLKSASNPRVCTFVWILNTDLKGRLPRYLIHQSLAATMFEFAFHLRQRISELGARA
inactive: [1] 0.014 | [2] 0.079 | [3] -0.236 | [4] -0.073 | entinostat 0.004 | vorinostat -0.021 | silmitasertib 0.053 | [5] -0.003

SQSTM1 (UniProt Q13501)
inactive: [1] -0.036 | [2] -0.12 | [3] -0.068 | [4] -0.079 | entinostat 0.051 | vorinostat 0.007 | citarinostat 0.081 | silmitasertib 0.056 | [5] 0.019 | [6] -0.094 | entospletinib 0.02

SYNE2 isoform 2 (UniProt Q8WXH0)
inactive: [1] -0.229 | [2] -0.172 | [3] 0.087 | [4] -0.134 | entinostat -0.125 | vorinostat 0.072 | citarinostat 0.053 | silmitasertib -0.056 | [6] 0.03 | entospletinib -0.069

TFB2M (UniProt Q9H5Q4)
inactive: [1] -0.029 | [2] -0.066 | [3] -0.187 | [4] -0.066 | entinostat 0.054 | vorinostat 0.027 | citarinostat 0.01 | silmitasertib 0.046 | [5] -0.024 | [6] 0.003 | entospletinib -0.011
